PPARg SRC-1 ag: PPARgamma-driven SRC-1 recruitment agonism; activation, % at 8 µM; P37231; PPARgamma-SRC-1 coactivator recruitment biochemical assay; 200,000 compounds, 0.41% hits; in the data active = activation above about 19%;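 also: 0% = DMSO and 100% = reference agonist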
PPARg SRC3 recr: PPARgamma-driven SRC-3 recruitment agonism; P37231; biochemical PPARgamma/SRC-3 coactivator recruitment assay; activation, % at 8 µM; 200,000 compounds, 0.26% hits; in the data active = activation above about 23%;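 also: 0% = DMSO and 100% = reference agonist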
PPARg SRC-2 ag: agonists of SRC-2 recruitment by human PPARgamma; 200,000 compounds, 0.34% hits; activation, % at 8 µM; PPARgamma LBD-SRC-2 recruitment, biochemical; P37231;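 also: 0% = vehicle and 100% = reference agonist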
SRC2 TRFRET art: counter-screen for PPARgamma SRC-2 recruitment agonists: TR-FRET artefact; 200,000 compounds, 0.4% hits; TR-FRET ratio at 8 µM; AID 1049; active compounds read high; in the data active = TR-FRET ratio above about 2000
SRC3 TRFRET art: flags TR-FRET format artefacts in PPARgamma SRC-3 recruitment agonist screen; TR-FRET artefact counter-screen, PPARgamma/SRC-3 format; active compounds read high; TR-FRET ratio at 8 µM; 99,000 compounds, 0.39% hits; AID 1048; in the data active = TR-FRET ratio above about 2000
SRC1 TRFRET art: flags TR-FRET format artefacts in PPARgamma SRC-1 recruitment agonist screen; TR-FRET detection artefact counter-screen, emission ratio; active compounds read high; TR-FRET ratio at 8 µM; 99,000 compounds, 0.34% hits; in the data active = TR-FRET ratio above about 2300
PPARg SRC2 conf: confirmation of agonists of SRC-2 recruitment by human PPARgamma. shares compounds with PPARg SRC3 recr. biochemical SRC-2 recruitment by PPARgamma. activation, % at 8 µM. 790 compounds, 52% hits. AID 1297;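 also: 0% = vehicle alone and 100% = reference agonist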
PPARg SRC1 ag: confirmation of agonists of SRC-1 recruitment by human PPARgamma. shares compounds with PPARg SRC3 recr. activation, % at 8 µM. PPARgamma–SRC-1 coactivator recruitment biochemical assay. 790 compounds, 43% hits; in the data active = activation above about 20%;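 also: 0% = vehicle wells and 100% = reference agonist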
PPARg SRC3 ag: human PPARgamma SRC-3 recruitment agonism, confirmation; shares compounds with PPARg SRC3 recr; biochemical PPARgamma-SRC-3 coactivator recruitment, agonist mode; activation, % at 8 µM; 790 compounds, 29% hits; AID 1301; in the data active = activation above about 24%;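 also: 0% = vehicle wells and 100% = reference agonist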
Target sequence (P37231 whole entry, looked up): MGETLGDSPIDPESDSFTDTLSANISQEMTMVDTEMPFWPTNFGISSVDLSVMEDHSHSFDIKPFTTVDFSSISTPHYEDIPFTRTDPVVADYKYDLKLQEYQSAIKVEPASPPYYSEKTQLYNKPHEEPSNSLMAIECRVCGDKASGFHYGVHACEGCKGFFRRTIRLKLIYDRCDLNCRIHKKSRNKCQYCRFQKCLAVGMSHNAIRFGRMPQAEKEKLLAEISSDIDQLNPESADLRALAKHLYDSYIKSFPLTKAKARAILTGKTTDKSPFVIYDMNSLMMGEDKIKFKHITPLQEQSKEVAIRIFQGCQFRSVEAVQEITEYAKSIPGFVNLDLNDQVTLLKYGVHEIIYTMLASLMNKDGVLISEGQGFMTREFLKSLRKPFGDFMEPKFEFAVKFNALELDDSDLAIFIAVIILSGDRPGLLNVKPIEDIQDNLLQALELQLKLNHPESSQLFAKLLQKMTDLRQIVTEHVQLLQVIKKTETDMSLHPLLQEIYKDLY
Target sequence (Q9Y6Q9 whole entry, looked up): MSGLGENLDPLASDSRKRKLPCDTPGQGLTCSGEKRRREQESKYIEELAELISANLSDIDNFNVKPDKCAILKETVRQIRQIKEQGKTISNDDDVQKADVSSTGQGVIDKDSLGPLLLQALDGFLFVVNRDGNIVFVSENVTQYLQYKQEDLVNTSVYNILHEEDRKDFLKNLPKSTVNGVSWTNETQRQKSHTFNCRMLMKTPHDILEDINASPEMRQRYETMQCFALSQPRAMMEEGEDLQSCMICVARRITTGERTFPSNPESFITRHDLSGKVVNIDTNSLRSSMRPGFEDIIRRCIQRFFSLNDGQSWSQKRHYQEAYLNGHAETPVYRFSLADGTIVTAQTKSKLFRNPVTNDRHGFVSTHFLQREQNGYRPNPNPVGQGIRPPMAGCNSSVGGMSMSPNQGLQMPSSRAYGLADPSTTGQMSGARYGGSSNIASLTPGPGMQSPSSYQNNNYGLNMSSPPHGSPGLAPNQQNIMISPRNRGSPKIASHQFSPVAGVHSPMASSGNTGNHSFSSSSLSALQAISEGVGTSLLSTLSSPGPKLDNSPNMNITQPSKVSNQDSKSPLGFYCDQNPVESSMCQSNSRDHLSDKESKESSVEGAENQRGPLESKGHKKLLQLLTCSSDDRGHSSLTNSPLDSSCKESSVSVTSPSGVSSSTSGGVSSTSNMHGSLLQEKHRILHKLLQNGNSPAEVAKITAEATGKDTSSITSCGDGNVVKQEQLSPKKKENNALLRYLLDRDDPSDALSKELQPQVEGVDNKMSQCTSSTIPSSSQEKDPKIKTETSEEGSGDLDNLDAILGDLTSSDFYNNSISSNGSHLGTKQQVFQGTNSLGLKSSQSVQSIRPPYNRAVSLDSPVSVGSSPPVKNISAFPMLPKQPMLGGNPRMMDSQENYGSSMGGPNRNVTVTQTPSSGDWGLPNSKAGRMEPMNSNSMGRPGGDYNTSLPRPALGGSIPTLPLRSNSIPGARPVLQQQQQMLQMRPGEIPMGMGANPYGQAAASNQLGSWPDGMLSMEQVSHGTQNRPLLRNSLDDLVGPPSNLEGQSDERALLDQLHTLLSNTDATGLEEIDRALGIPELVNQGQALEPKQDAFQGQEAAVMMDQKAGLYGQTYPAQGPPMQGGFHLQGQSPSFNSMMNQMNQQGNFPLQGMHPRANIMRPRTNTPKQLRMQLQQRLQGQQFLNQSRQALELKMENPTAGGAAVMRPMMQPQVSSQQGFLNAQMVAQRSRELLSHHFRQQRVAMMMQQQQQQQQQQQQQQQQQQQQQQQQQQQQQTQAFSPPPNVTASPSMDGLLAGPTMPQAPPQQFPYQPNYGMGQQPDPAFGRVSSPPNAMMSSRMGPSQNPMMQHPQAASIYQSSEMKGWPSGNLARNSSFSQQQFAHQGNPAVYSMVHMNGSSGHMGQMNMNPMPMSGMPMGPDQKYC
* hit, by the source's call; nt = no result shown. In the library only some 0.84% were active in any assay of this set; here they are far more common. Rule as the data show it, unless noted: active = activation above about 22%; inactive = the rest.

SMILES	PPARg SRC-1 ag	PPARg SRC3 recr	PPARg SRC-2 ag	SRC2 TRFRET art	SRC3 TRFRET art	SRC1 TRFRET art	PPARg SRC2 conf	PPARg SRC1 ag	PPARg SRC3 ag
O=S(=O)(Cc1ccc(Cl)cc1)c1ccccc1-c1nnc(-c2ccccc2)o1	10.1	17.4	25.7*	2006*	nt	nt	0.6	3.4	-0.2
N#Cc1cc2ccccc2nc1SCC(=O)Nc1ccc(S(=O)(=O)N2CCCC2)cc1	19.1*	7.2	13.0	3014*	nt	nt	5.5	4.1	2.6
COc1ccc([N+](=O)[O-])cc1NC(=O)c1ccc(Br)s1	22.0*	12.7	16.6	2056*	2129*	2669*	19.7	13.2	5.8
O=C(CSc1nc2ccccc2c(=O)n1-c1ccc(F)c(Cl)c1)Nc1cccc(S(=O)(=O)N2CCOCC2)c1	-3.0	4.6	7.5	1756	1729	2035	nt	nt	nt
O=C(O)Cc1ccc2c(c1)N(S(=O)(=O)c1cccc(C(F)(F)F)c1)CC(C(=O)O)O2 (stereo unspecified)	1.8	7.7	8.2	1529	nt	nt	nt	nt	nt
Cc1ccccc1OCCNC(=O)CSc1ccc(C(F)(F)F)cc1[N+](=O)[O-]	-0.9	-0.5	6.4	1615	1665	1746	nt	nt	nt
NS(=O)(=O)c1ccc(CCNC(=O)CSc2nc3ccsc3c(=O)n2CCCCC(=O)O)cc1	2.2	0.3	2.0	1544	1648	1602	nt	nt	nt
CNC(=S)N1N=C(c2ccc(Br)cc2)CC1c1ccc(OC)cc1 (stereo unspecified)	22.9*	20.7	17.8	2412*	2788*	2835*	36.9*	29.9*	21.1
CCn1c(=O)cc(SCC(=O)Nc2cccc(SC)c2)c2ccccc21	35.1*	46.5*	42.4*	2529*	nt	nt	44.0*	27.7*	27.9*
O=[N+]([O-])c1cc(-c2ccc(/C=N/c3nc4ccccn4c3-c3ccco3)o2)ccc1Cl	15.9	27.0*	15.6	1804	nt	nt	11.8	5.8	6.7
CC1(C)CC2CC(C)(CN2Cc2c(O)ccc3ccccc23)C1 (stereo unspecified)	4.5	-1.9	-3.2	1601	1440	1730	nt	nt	nt
CC(C)CSC1=NSC2=NC(=O)/C(=C\c3coc4ccccc4c3=O)C(=N)N12	6.7	11.5	4.6	1797	1817	1912	nt	nt	nt
Cc1nc2ccccc2nc(C)c1=NOCc1ccccc1Cl	9.7	2.6	-0.4	1493	1542	1739	nt	nt	nt
CCOC(=O)c1[nH]c2cc(OC)c(OC)cc2c1N	13.2	21.4	25.5*	1702	nt	nt	18.4	16.2	9.6
COc1ccccc1N1CCN(C(=O)CSc2nnc3c4ccccc4nc(Cc4ccccc4)n23)CC1	-6.1	0.6	-2.0	1367	1328	1731	nt	nt	nt
Cc1ccc(-c2n[nH]c(=S)n2C)cc1Cl	25.8*	5.7	15.2	1847	1766	2034	9.9	9.2	10.5
N#C/C(=C\c1ccc(N2CCOCC2)o1)c1nc2ccccc2[nH]1	25.2*	22.9	25.5*	1740	nt	nt	4.4	13.3	11.4
CCC(/C=C1\Sc2ccc(OC)cc2N1CCO)=C\c1sc2ccc(OC)cc2[n+]1CCO	23.1*	19.3	19.0	1865	1991	2291	12.9	2.7	7.6
O=C(Cc1sc(-c2ccccc2)nc1-c1ccccc1)Nc1ccc(Cl)cc1	6.4	-0.7	-1.3	1545	nt	nt	nt	nt	nt
O=c1cc(-c2ccc3c(c2)OCO3)oc2ccccc12	33.4*	1.4	27.2*	2211*	1634	2778*	7.4	5.9	3.6
CN1CCN(C(=O)C2=C[C@@H](C3CCCCC3)C[C@@H](OCCCCO)O2)CC1	-3.9	-4.2	6.0	1638	1624	1941	nt	nt	nt
C=CCOc1c(Cl)cc(CNc2ccc(C)c(Cl)c2)cc1OC	1.5	-10.0	-8.3	1597	nt	nt	nt	nt	nt
COc1ccccc1C(=O)Nc1nnc(-c2ccco2)s1	7.1	6.1	9.4	1757	nt	nt	nt	nt	nt
CC(C)(C)NC(=O)CSc1nc2ccc(NC(=O)CSc3nnc(N)s3)cc2s1	-0.7	-0.2	-3.2	1407	1449	1983	nt	nt	nt
CCN(CC)S(=O)(=O)c1ccc2oc(C(=O)Nc3ccc(OC)cc3OC)c(C)c2c1	18.9*	-10.1	12.6	1691	nt	nt	-0.1	3.0	1.7
SMILES	PPARg SRC-1 ag	PPARg SRC3 recr	PPARg SRC-2 ag	SRC2 TRFRET art	SRC3 TRFRET art	SRC1 TRFRET art	PPARg SRC2 conf	PPARg SRC1 ag	PPARg SRC3 ag
CN(CCCNC(=O)CSc1cc(=O)n(C)c2ccc(Cl)cc12)Cc1ccccc1	50.6*	46.4*	57.6*	2374*	3068*	3259*	39.6*	24.2*	23.9
Brc1ccc(-c2nn3c(-c4ccco4)nnc3s2)o1	75.3*	115.3*	98.8*	3538*	nt	nt	75.8*	52.3*	52.7*
COc1ccc2c(c1)O[C@@H](c1cccc(C(F)(F)F)c1)[C@H](OC(=O)N[C@H]1CCCc3ccccc31)C2=O	10.2	0.9	24.5*	1831	1457	1778	1.5	5.7	-0.1
O=C(c1ccco1)N1N=C(c2ccc(Cl)cc2)CC1(O)C(F)(F)F (stereo unspecified)	5.2	6.1	3.0	1680	1690	1753	nt	nt	nt
Cc1cc(NS(=O)(=O)c2ccc(Br)s2)no1	7.5	-3.6	0.7	1545	nt	nt	nt	nt	nt
COc1ccc(/C(O)=C2\C(=O)C(=O)N(c3cc(C)on3)C2c2ccc(OC)c(OC)c2)cc1OC (stereo unspecified)	7.6	-4.2	5.5	1427	nt	nt	nt	nt	nt
CC(Sc1nnc(-c2ccc(Cl)cc2Cl)n1Cc1ccccc1)C(=O)Nc1nccs1 (stereo unspecified)	37.1*	17.9	6.8	1618	nt	nt	18.6	28.0*	26.3*
O=C(O)c1ccc(N2C(=O)/C(=C/C=C/c3ccccc3)SC2=S)cc1	8.3	6.1	4.0	1585	1466	1703	nt	nt	nt
Cn1cccc1/C=C1\Cc2ccccc2C1=O	18.8	14.2	24.5*	1747	1490	2340*	-0.5	-2.2	-0.3
O=C1c2ccccc2-c2onc3ccc(NCc4ccco4)c1c23	31.7*	20.9	35.4*	1951	2084*	2253	22.7*	14.0	12.6
CCN(CC)c1c(-c2ccccc2)c2cc(C)ccc2[nH]c1=O	3.5	5.3	5.9	1789	1590	2033	nt	nt	nt
Clc1cccc(-c2ccc(C=Nc3ccc(N4CCOCC4)cc3)o2)c1Cl	24.1*	19.9	27.0*	2206*	1962	2633*	36.0*	29.2*	22.8
Cc1n[nH]c(C)c1CCc1nc2c3ccccc3nc(SCC(N)=O)n2n1	-0.3	4.8	0.1	1450	nt	nt	nt	nt	nt
O=C(CNC1CCCC1)Nc1ccc(N2CCCCCC2)cc1	20.5*	6.2	8.3	1860	1650	1797	0.6	0.5	1.5
CCCc1cc(O)c2c(C)cc(=O)oc2c1	14.8	19.3	21.1	1771	nt	nt	nt	nt	nt

Screening data as filed in PubChem.
